Bioassay records from PubChem.
Rows were chosen to be rich in hits. Some 6.3% of all compounds tested hit in one or more screens of this group.
TIM10 inh – growth inhibitors of isogenic TIM10 control yeast, primary screen, counter-screen for tim10-1 yeast inhibitor project, luminescence, uHTS | inhibition, % at 10 µM | 330,000 tested, 1.4% active | AID 463195, 2010 | S. cerevisiae TIM10 strain growth, BacTiter-Glo luminescence, 24 h;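 active means inhibition of 40% or more at the single tested concentration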;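 further: wild-type TIM10 isogenic control strain grown at permissive 25 °C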
MPTP block – mitochondrial permeability transition pore inhibitors, primary screen, biochemical, isolated mouse mitochondria, absorbance | Ca2+ swelling absorbance, 30 min | inhibition, % at 10 µM | 360,000 tested, 1.4% active;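 active means inhibition of 50% or more, scaled per plate between neutral and stimulator controls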;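 further: 0% = DMSO wells given calcium and 100% = 1 mM EGTA wells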
tim10-1 inh – growth inhibitors of tim10-1 mutant yeast, primary screen, luminescence, uHTS. inhibition, % at 20 µM. 330,000 tested, 2.2% active. S. cerevisiae tim10-1 ts strain growth, BacTiter-Glo, 24 h;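 active means inhibition of at least 40%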;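 further: mutant grown at 25 °C; 0% = DMSO wells with yeast and 100% = wells holding no yeast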
Mdm2 MdmX PPI – inhibitors of human Mdm2-MdmX association, primary screen, cell-based, luminescence, split luciferase, SaOS-2, uHTS; Protein Mdm4 (Homo sapiens) + E3 ubiquitin-protein ligase Mdm2 (Homo sapiens), …; SaOS-2 split-luciferase Mdm2/MdmX complementation; inhibition, % at 8 µM; 330,000 tested, 3% active; AID 485346, 2010;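 active means inhibition of at least 50% at 8 µM in the primary screen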
tim23-1 inh – growth inhibitors of tim23-1 mutant yeast, primary screen, luminescence, uHTS; inhibition, % at 20 µM; S. cerevisiae tim23-1 growth, BacTiter-Glo luminescence, 24 h; AID 463212, 2010; 330,000 tested, 1.3% active;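 active means growth inhibition of the mutant yeast at or above 50%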;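 further: temperature-sensitive mutant grown at 25 °C; plate controls were DMSO-treated mutant yeast for no effect and medium wells lacking yeast for full effect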
tim10-1 confirm – growth inhibitors of tim10-1 mutant yeast, confirmation, single concentration, luminescence, S. cerevisiae; shares compounds with tim10-1 inh; S. cerevisiae tim10-1 ts strain growth, BacTiter-Glo, 24 h; inhibition, % at 20 µM; 7,400 tested, 56% active; AID 463213, 2010;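 active means inhibition of yeast growth at or above a set limit in either of two repeat tests at 20 µM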;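 further: tim10-1 mutant grown at permissive 25 °C to find synthetic lethal compounds; 0% = DMSO yeast wells and 100% = medium wells without yeast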
* hit, by the source's call; x = no result given.

SMILES | TIM10 inh | MPTP block | tim10-1 inh | Mdm2 MdmX PPI | tim23-1 inh | tim10-1 confirm
CCn1c(=O)c(C(=O)Nn2c(C)nc3ccccc3c2=O)c(O)c2ccccc21 | -20 | -2 | 43* | 2 | 31 | -2
CC(C)COC(=O)n1c(=O)oc2cc(S(=O)(=O)N3CCCCC3)ccc21 | 37 | 1 | 41* | 9 | 42 | 38*
O=C(NNC(=O)c1cc(S(=O)(=O)N2CCOCC2)ccc1Cl)c1ccc(F)cc1 | x | -1 | x | x | x | x
O=C(Nc1ccccc1N1CCOCC1)c1ccc2ccccc2n1 | 15 | 1 | 41* | -46 | 26 | 27
O=C(NC1CCN(Cc2ccccc2)CC1)c1cccc(S(=O)(=O)Nc2cc(C(F)(F)F)ccc2Cl)c1 | 23 | 4 | 11 | 15 | 16 | x
Cn1cc(CNCc2cnc3ccccn23)c(-c2ccc(Oc3ccccc3)cc2)n1 | 4 | 31 | 23 | 29 | 21 | x
CCCCOCCCNC(=O)C[C@@H]1C[C@@]2(C(=O)OC)CCCCC=C2N(Cc2ccco2)C1=O | x | -2 | x | x | x | x
Clc1ccc(-c2n[nH]c3c2CCC3)c(Cl)c1 | 15 | 2 | 41* | 9 | 33 | 25
CCOC(=O)C1(S(=O)(=O)c2ccc(Cl)cc2)CCN(Cc2ccc(C)cc2)CC1 | 28 | 8 | 50* | 12 | 45 | 28
Oc1ccc(-c2nccc(-c3ccc(Cl)cc3Cl)n2)cc1 | 37 | 1 | 42* | 11 | 26 | 34*
CC(=O)Nc1ccc(N2Cc3ccccc3C2)cc1 | 6 | 2 | -11 | 1 | 5 | x
O=C(C1CC1)N1CCc2cc(S(=O)(=O)NCC3COc4ccccc4O3)ccc21 (stereo unspecified) | 32 | 24 | 46* | 12 | 27 | 26
COc1ccc(N2CCN(C(=O)NC34CC5CC(CC(C5)C3)C4)CC2)cc1 | 15 | 0 | 48* | 11 | 31 | 24
Cc1cc(O)ccc1N/C=C(\C#N)c1nc2ccccc2o1 | 3 | 4 | -1 | 15 | -10 | x
CC(C)N=C1NN=C(c2ccc(Cl)c(Cl)c2)CS1 | 12 | 1 | 48* | -188 | 36 | 25
O=C(CNC(=O)c1cccc(-n2cccc2)c1)Nc1ccccc1Br | x | -1 | x | x | x | x
O=[N+]([O-])c1nn(-c2ccc(Cl)cc2)n(O)c1=NCc1cccnc1 | 29 | -1 | 42* | -34 | 35 | 30*
COc1ccccc1C(=O)N1CCN(c2nc3cc(C)c(C)cc3cc2C#N)CC1 | 29 | -1 | 43* | 14 | 34 | 24
Cc1nc2ccc(-c3nc4ccccc4[nH]3)cc2[nH]1 | 22 | 3 | 8 | -142 | 0 | x
Cc1ccc(NC(=O)CSCC(=O)N(C)Cc2c(F)cccc2Cl)cc1 | x | 2 | x | x | x | x
COc1ccccc1Cn1c(=O)c2ccccc2n2c(SCc3csc(C)n3)nnc12 | 17 | 1 | 27 | 15 | 25 | x
COc1ccc(-n2c(=S)[nH]c3ccccc32)cc1 | 28 | 1 | 42* | 7 | 26 | 15
CS(=O)(=O)N1CCc2cc(S(=O)(=O)Nc3ccc4c(c3)OCCO4)ccc21 | 13 | 12 | 10 | 19 | 11 | x
O=C(CN1CCN(S(=O)(=O)c2ccc(F)cc2)CC1)Nc1ccc(Cl)c(C(F)(F)F)c1 | 15 | 2 | 44* | 49 | 31 | 39*
O=S(=O)(c1ccc(Cl)cc1)N1CCC2(CC1)OCCN2S(=O)(=O)c1cccs1 | -3 | -1 | 48* | -3 | 27 | 29*
SMILES | TIM10 inh | MPTP block | tim10-1 inh | Mdm2 MdmX PPI | tim23-1 inh | tim10-1 confirm
O=S(=O)(c1ccc2[nH]ccc2c1)N1CCCCCC1 | 18 | -2 | 44* | 9 | 39 | 6
CSc1nsc(/C=C/Nc2ccc(O)cc2C)c1C#N | 18 | 0 | 46* | 16 | 27 | 21
Cc1ccc2sc(N(CCCN(C)C)C(=O)c3ccc(S(=O)(=O)N(C)C)cc3)nc2c1C | 11 | -2 | 18 | 17 | 19 | x
CC1CCN(c2nc(Cl)nc(Nc3ccc([N+](=O)[O-])cc3)n2)CC1 | 22 | 48 | 46* | 29 | 40 | 27
CCCCNC(=O)c1c(N)[nH]c(C(=O)c2ccccc2)c1-c1ccccn1 | x | 1 | x | x | x | x
CC(C)c1ccc(/C=C2\C(=O)N(CCN3CCOCC3)C(=S)N2C)cc1 | 33 | 0 | 45* | -15 | 43 | 40*
CCCCn1nnnc1C1(C)CCC(=O)N1Cc1cccc(F)c1 (stereo unspecified) | x | -1 | x | x | x | x
O=C1CC(N2CCN(c3cccc(C(F)(F)F)c3)CC2)C(=O)N1c1ccccc1 (stereo unspecified) | 3 | 0 | 41* | -2 | 13 | 25
Cc1nn(-c2nnc(NCc3ccccc3)nn2)c(C)c1Br | 13 | 1 | 49* | -19 | 35 | 28
O=C(Nc1cccc2nsnc12)c1ccc(-c2ccc(Br)cc2)o1 | 13 | 2 | 19 | -17 | 6 | x
Cc1ccc(C(=O)Nc2ccc(C(=O)N3CCCCC3C)cc2)cc1 (stereo unspecified) | 13 | 1 | 47* | 20 | 22 | 26
N#C/C(=C/c1ccc(N2CCCCCC2)o1)c1cccc(F)c1 | 34 | -1 | 61* | 50 | 39 | 57*
C=CCNc1nc(-c2sc(NC(=O)C(C)(C)C)nc2C)c(-n2cc(-c3ccccc3)nn2)s1 | x | 2 | x | x | x | x
Nc1ccn(C2OC(CO)C(O)C2F)c(=O)n1 (stereo unspecified) | x | -1 | x | x | x | x
CCc1nc2c(OCc3ccc(OC(F)F)cc3)cccn2c1N(C)C(=O)c1cccs1 | x | 0 | x | x | x | x
COc1cc(/C=C/C(=O)OCC(=O)NCc2ccc(F)cc2)ccc1O | 1 | 0 | -4 | 48 | -3 | x
Cc1ccc(F)c(C(=O)N2CCCC(C)(C(=O)NS(=O)(=O)C3CC3)C2)c1F (stereo unspecified) | x | 0 | x | x | x | x
CCc1nc2c(OCC(=O)C(C)(C)C)cccn2c1N(C)C(=O)c1ccc(C)cc1 | x | 0 | x | x | x | x
COc1ccccc1CNC(=O)CCCn1nc(C)c2c(C)n(-c3ccccc3)nc2c1=O | 6 | -1 | 35 | 10 | 31 | x
Cc1ccc(S(=O)(=O)/N=C2/C=C(C3C(=O)CC(C)(C)CC3=O)C(=O)c3ccccc32)cc1 | 17 | 28 | 41* | -9 | 27 | 29
Cn1c(=O)n(Cc2ccc(F)cc2)c(=O)c2c1nc1n2CCCN1C1CCCCC1 | 33 | -2 | 48* | 43 | 40 | 18
Oc1ccc(-c2nccc(-c3ccc(Cl)cc3)n2)cc1 | 36 | 0 | 42* | -60 | 49 | 43*
